Assay outcomes deposited in PubChem BioAssay by National Center for Advancing Translational Sciences (NCATS).
This is a sample that favours compounds with a hit; in the whole collection about 7.8% have one here.
HCV inhibitor = blocks hepatitis C virus; AID 651820; hit rate 3.4% among 340,000; Huh7.5.1 HCVcc-Cre infection, luciferase reporter, 44 h; Potency, µM (doses to about 41.8 µM), without a hit: at the highest dose activity change, negative = inhibition, hits mostly inhibitors; active = well fitted inhibition curve with a large enough effect; inconclusive = small, poorly fitted or top-dose-only effect, or another doubt; inactive = no such curve, though single readings can be large or run the other way; also: potency is read from the fitted curve at half-maximal effect
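Reporter virus HCVcc-Cre (~0.5 moi) infects cells exposed to compound; seeding density 1,000 cells/well with 4 h settling beforehand. Luminescence, 15 sec read, taken 44 h post-infection following a 15 min RT substrate incubation.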
HCMV antiviral = blocks human cytomegalovirus replication. HFF cells, HCMV-luciferase reporter, 72 h; active compounds read low. activity change, negative = inhibition, % at 57.5 µM. AID 1259415. hit rate 4.5% among 410,000; in the data active = activity change below about -60%; inconclusive = no clear call, values can overlap the other calls; inactive = above about -39%
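Luciferase read-out from HCMV-luciferase-infected HFFs (MOI 1 PFU/cell) 72 h post infection at 37C; compounds added after 16 h cell attachment; activity normalized between buffer-only basal and Salinomycin (10uM) inhibitor controls.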
Vaccinia Venus = vaccinia inhibition (Venus reporter); Potency, µM (titrated, usually from 36.5 µM), inactives show at the highest dose activity change, negative = inhibition, usual class: inhibitors; Vaccinia virus Venus reporter expression, fluorescence; hit rate 0.46% among 330,000; calls by dose curve; tested in A549 cells; also: potency is read from the fitted curve at half-maximal effect; nearly all actives have a fitted effect of over 30% in size
VACV mCherry inh = inhibitors of vaccinia virus infection (mCherry reporter signal); Vaccinia virus mCherry reporter infection, fluorescence; hit rate 0.63% among 310,000; Potency, µM (highest dose often 36.5 µM), inactives show top-dose activity change, negative = inhibition, most hits filed as inhibitors; calls by dose curve; tested in A549 cells; also: potency is read from the fitted curve at half-maximal effect; nearly all actives have a fitted effect of over 35% in size
Marburg entry inh = inhibitors of Marburg virus binding or cell entry; hit rate 1.8% among 300,000; Marburg virus pseudotyped entry inhibition, cell reporter; Potency, µM (highest dose often 37.8 µM), for the others: at the highest dose activity change, negative = inhibition, actives largely listed as inhibitors; calls by dose curve; tested in HEK293 cells; also: potency is read from the fitted curve at half-maximal effect
LASV entry inh = blocks Lassa virus binding to or entry into cells. AID 540256. Lassa virus pseudotype entry inhibition, cell reporter. Potency, µM (top dose mostly 37.9 µM), for inactives: at the highest dose activity change, negative = inhibition, most hits filed as inhibitors. hit rate 1.2% among 300,000; calls by dose curve; tested in HEK293 cells; also: potency is read from the fitted curve at half-maximal effect; nearly all actives have a fitted effect of over 50% in size
* = called active by the depositor; i = inactive; ? = inconclusive; / = no result shown; [ ] = remark or other dose. % is scaled to controls: 0 for no effect and ±100 for the full control effect.

SMILES	HCV inhibitor	HCMV antiviral	Vaccinia Venus	VACV mCherry inh	Marburg entry inh	LASV entry inh
COc1ccc(Cl)cc1NC(=S)N(CCCN1CCOCC1)Cc1cn(C)c2ccccc12	10µM*	-71*	?	?	?	-14%
O=C(CSc1nc(-c2ccccc2)cs1)N1CCN(C(=O)c2ccco2)CC1	-19%	-103*	/	/	20%	3%
O=C(NC(=S)NNC(=O)c1cnccn1)c1ccc(F)cc1	14µM*	-25	?	?	/	/
CCOc1ccc(NC(=O)c2oc3ccccc3c2NC(=O)C(C)Oc2ccccc2)cc1 (centres undefined)	/	24	-9%	i	?	-4%[46.1 µM]
COc1ccc(CN2CCCC(n3cc(C(=O)N4CCCCC4)nn3)C2)c(OC)c1OC (centres undefined)	/	/	-7%	-6%	/	/
O=C(Nc1nnc(-c2ccc3c(c2)CCCC3)o1)c1ccccc1	?	-4	?	10µM*	/	/
COC(=O)C1=C(C)N(CCC(C)O)C(=O)N(C(C)=O)C1c1ccccc1 (centres undefined)	/	/	/	/	5%[14.2 µM]	?
O=C(Nc1ccccc1C(=O)OCc1cc(=O)n2c3c(sc2n1)CCCC3)c1ccc(F)cc1	/	-17	-9%	i	/	0%[46.1 µM]
N/C(=N\c1nc(CSc2ccc(Cl)cc2)cc(=O)[nH]1)Nc1cccc2ccccc12	6%	-73*	-6%	-11%	?	2%
CC1(C)CN2C(c3ccc(Cl)cc3)N2C1 (centres undefined)	7%	-75*	-3%	-9%	12%	-1%
CCCCCC(=O)Nc1cc(S(=O)(=O)O)cc2cc(S(=O)(=O)O)cc(O)c12	17%	-78*	-12%	-22%	?	19%
OCCN1CCN(c2nc(-c3ccccc3)c3cc(Br)ccc3n2)CC1	-13%	-62*	-10%	?	?	?
C[C@@H]1[C@H](c2ccccc2)OCCS(=O)(=O)N1Cc1cccc(C(F)(F)F)c1	/	/	-11%	-15%	/	/
COC(=O)c1ccccc1NC(=O)CSc1nc(C)cc(C)n1	3%	-35	-9%	-22%	5%[46.1 µM]	-5%[46.1 µM]
COc1ccc(C(=O)NNC(=S)NC(=O)c2ccc(OC)cc2)cc1	-14%	-92*	/	/	/	/
CCCCS(=O)(=O)c1oc(-c2ccc(F)cc2)nc1S(=O)(=O)c1ccc(C)cc1	/	-100*	-10%[7.34 µM]	-3%[7.34 µM]	10µM*	?
CCC(=O)NCCc1cc2ccc(C)cc2[nH]c1=O	?	4	-3%	-18%	/	/
Cc1ccccc1CCNC(=O)CCn1nc(C)c2c(C)n(-c3ccccc3)nc2c1=O	-23%	-60*	/	/	/	/
COc1ccc(CNC(=O)c2c(C)oc3c2C(=O)c2ccccc2C3=O)cc1	4%[8.37 µM]	?	8.9µM*	7.1µM*	6%	-14%
Cc1nn(C)c(Oc2ccc(Cl)cc2)c1C(=O)Nc1ccc(F)cc1F	10µM*	-60*	/	/	-20%	1%
COc1ccccc1N1CCN(Cc2ccc(O)c3ncccc23)CC1	3.5µM*	-91*	/	/	?	10µM*
Cc1cccc(N2CCN(C(c3ccccc3)c3nnnn3C(C)(C)C)CC2)c1C (centres undefined)	2%	-40	/	/	?	3.3µM*
Cc1cccc(-n2cc(C(=O)O)c(=O)cc2C)c1	22%	-27	-14%	-5%	16%[46.1 µM]	11%[46.1 µM]
O=C(CN1CCN(c2cccc(Cl)c2)CC1)NCc1ccccc1	13%	26	/	/	/	/
CC(C)Cc1nc2cc(NS(=O)(=O)N(C)C)cc(C(=O)N3CCc4ccccc4C3)c2n1C	/	/	7%	-10%	/	/
SMILES	HCV inhibitor	HCMV antiviral	Vaccinia Venus	VACV mCherry inh	Marburg entry inh	LASV entry inh
O=C(c1ccco1)N1CCN(C(=O)c2ccc(-c3ccccc3Cl)o2)CC1	22µM*	0	/	/	/	/
Cc1ccc(CS(=O)(=O)c2ccc(C(=O)N3CCN(c4ccccn4)CC3)cc2[N+](=O)[O-])cc1	?	-91*	-21%	-29%	?	-24%
Cc1ccc2nc(-c3ccccc3)cc(C(=O)N(C)CC(=O)Nc3ccccc3Br)c2c1	?	-19	-6%	i	11µM*	?
CCC(=O)N1c2ccc(S(=O)(=O)CCC(=O)Nc3ccc(Br)c(C)c3)cc2CC1C (centres undefined)	/	-72*	-27%	?	3%[46.1 µM]	-19%[46.1 µM]
CCS(=O)(=O)c1oc(-c2ccc(F)cc2)nc1S(=O)(=O)c1ccccc1	/	-99*	?	?	?	?
Cc1ccc(-c2csc(NC(=O)c3ccc(S(=O)(=O)N4CCc5ccccc54)cc3)n2)cc1	4.5µM*	?	-20%	-13%	-33%	-10%
COc1ccc(CN2C[C@H](Sc3nc4ccccc4[nH]3)C[C@H]2C(=O)N(C)C)c2ccccc12	/	/	-1%	-17%	/	/
O=C(COC(=O)COc1cccc(C(F)(F)F)c1)Nc1ccc(N2CCOCC2)cc1	10%	-27	/	/	/	/
Cc1cc(C)nc(N2CCC(C(=O)N3CCN(c4cc(Cl)ccc4C)CC3)CC2)n1	13µM*	53	/	/	?	-11%
O=[N+]([O-])c1ccc(N2CCNCC2)cc1N1CCCCC1	10µM*	-14	/	/	?	3%
CCOC(=O)C1(C(=O)OCC)Cc2ccc(C(C)=O)cc2C1	/	/	/	/	-20%[14.2 µM]	?
FC(F)(F)c1cc(CCN2CCNC[C@H]2Cc2cccc3ccccc23)cc(C(F)(F)F)c1	?	-80*	-28%	?	/	/
O=C(CN1C(=O)/C(=C/c2ccccc2)SC1=S)N1CCN(CCc2ccccn2)CC1	?	-90*	-15%	-12%	?	?
CC(=O)N1CCN(C(=O)c2cccc(S(=O)(=O)N3c4ccccc4CC3C)c2)CC1 (centres undefined)	-6%	-19	-13%	i	1%[46.1 µM]	-24%[46.1 µM]
Cc1cc(C)nc(NS(=O)(=O)c2ccc(NC(=O)COc3ccc(C(C)(C)C)cc3)cc2)n1	/	8	-12%	-10%	?	24%[46.1 µM]
CCCCN(CC)C(=O)c1nn(-c2ccc(OC)cc2)c(=O)c2c1c1ccccc1n2C	/	-29	-10%	-6%	-28%[46.1 µM]	-12%[46.1 µM]
S=C(NNc1ccnc2cc(Cl)ccc12)Nc1ccc(Cl)cc1Cl	5.6µM*	0	/	/	/	/
CCC(=O)N1CCc2cc(OC)c(OC)cc2C1COc1ccc(OC)cc1 (centres undefined)	1%	152	-5%	-15%	?	-30%
O=C(NCCN1CCN(c2ccccc2)CC1)C1(S(=O)(=O)c2ccc(Cl)cc2)CC1	-13%	8	-22%	?	/	/
N#Cc1cc(-c2ccccc2)nc(Oc2ccccc2)n1	10µM*	?	/	/	/	/
NC(N)=N/N=C/c1ccc(Cl)cc1Cl	?	-3	?	?	3.2µM*	?
